Tau fluor cs – Counterscreen qHTS for Inhibitors of Tau Fibril Formation, Fluorescence Polarization | actives 0.93% (n = 280,000) | tau K18 P301L Alexa594 fluorescence, heparin fibrillization | Potency, µM (series often up to 57.7 µM); also: nearly all actives have a fitted effect of over 55% in size
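Human K18 P301L tau (15 uM unlabeled plus 0.24 uM Alexa 594-labeled, final) in 100 mM sodium acetate pH 7 was mixed with compound and 20 uM heparin and incubated 6 hr at 37 C.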
Coupling enz – qHTS Assay for Inhibitors of Fructose-1,6-bisphosphate Aldolase from Giardia Lamblia: Coupling assay counterscreen; coupling enzyme system counterscreen, AmpLite Red fluorescence; activity change, negative = inhibition, % at 58.2 µM, hits read low; actives 0.67% (n = 290,000); in the data active = activity change below about -30%
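Compounds tested against the coupling enzymes alone at 57.5 uM final; readout was AmpLite Red fluorescence (525/598 nm) after 20 min at RT.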
Tau FP inhib – qHTS for Inhibitors of Tau Fibril Formation, Fluorescence Polarization | K18 P301L tau heparin fibrillization, Alexa594 FP, 6 h | Potency, µM (doses to about 57.7 µM), hits mostly inhibitors | actives 0.39% (n = 280,000) | Microtubule-associated protein tau (Homo sapiens), P10636; also: nearly all actives have a fitted effect of over 55% in size
Target sequence (P10636 561-689 P618L limits assumed): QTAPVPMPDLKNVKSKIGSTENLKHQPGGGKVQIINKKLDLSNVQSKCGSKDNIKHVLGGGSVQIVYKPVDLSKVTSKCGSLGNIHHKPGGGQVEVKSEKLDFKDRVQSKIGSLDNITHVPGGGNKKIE
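Heparin (20 uM) drove fibril formation of recombinant tau K18 P301L, 15 uM unlabeled with 0.24 uM Alexa 594 label, for 6 hr at 37 C in 100 mM sodium acetate pH 7. Fluorescence polarization (555/632 nm) read 1 hr after 30 uM ThT.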
Sfp inh – qHTS Assay for Inhibitors of Bacillus subtilis Sfp phosphopantetheinyl transferase (PPTase). 4'-phosphopantetheinyl transferase ffp (Bacillus subtilis), Q9F4F7. Potency, µM, hits mostly inhibitors. Biochemical Sfp PPTase activity, qHTS. AID 1490, 2009. actives 3.5% (n = 310,000);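 also: the enzyme is Sfp with the accession as filed and its product quenches rhodamine fluorescence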
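Buffer: 50 mM Hepes-Na pH 7.6, 10 mM MgCl2, 0.01% Nonidet P-40, 0.01% BSA. Enzyme 15 nM, pre-exposed to compound 15 min; substrates then added and fluorescence change tracked over 30 min.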
Tau fibril ThT – qHTS for Inhibitors of Tau Fibril Formation, Thioflavin T Binding. recombinant tau K18 P301L, heparin-induced fibrillization, ThT fluorescence. Potency, µM (titrated, usually from 57.4 µM), hits mostly inhibitors. actives 2.1% (n = 270,000); also: nearly all actives have a fitted effect of over 55% in size
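Using a mix of unlabeled (15 uM) and Alexa 594-labeled (0.24 uM) tau K18 P301L, heparin-triggered fibrillization over 6 hr at 37 C was scored by ThT fluorescence.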
Each line names hits and unclear results; the compound was inactive in the other large screens; [ ] = remark or other dose. Compounds with a hit are over-represented: about 5.2% of the library has one in this group of screens. Unless noted, calls follow the shape of the dose curve; as a rule, active = well fitted curve in the direction sought with a large enough effect; inconclusive = small, poorly fitted or top-dose-only effect, or another doubt; inactive = no such curve, though single readings can be large; an effect the other way counts as inactive or inconclusive.

COc1cc(CNCc2ccccn2)ccc1OCc1c(Cl)cccc1Cl	Sfp inh 39.8µM
COc1cc2[nH]c(=O)n(CCCC(=O)NCc3ccc(Cl)cc3)c(=O)c2cc1OC	Tau fibril ThT inconclusive (no result: Coupling enz, Sfp inh)
CCC1=NN2C(=N)/C(=C\c3cccn3-c3c(C)cccc3C)C(=O)N=C2S1	Sfp inh 56µM
COCCn1c(=O)c(-c2ccc(F)cc2)nc2cnc(Nc3cccc(OC)c3)nc21	none (no result: Tau fluor cs, Tau FP inhib, Tau fibril ThT)
COCCNC(=O)c1ccc2c(c1)N(Cc1cc(C)ccc1C)C(=O)c1ccccc1S2(=O)=O	none (no result: Coupling enz, Sfp inh)
CCOC(=O)Cn1c(=O)n(CC2CCCO2)c2nc(-c3ccc(CC)cc3)nc(C(N)=O)c21 (stereo not drawn)	none (no result: Coupling enz, Sfp inh)
Cc1ccc(C)c2[nH]c(=O)c(CN(CC3CCCO3)C(=S)NCc3ccco3)cc12 (stereo not drawn)	none (no result: Tau fibril ThT)
COC(=O)c1ccnc(/C=N/O)c1	Sfp inh 50.1µM
C=CCn1c(SCc2ccccc2)nc2scc(-c3ccc(C)o3)c2c1=O	Sfp inh 28µM
Cc1cccc(N2CCN(Cc3nnc(-c4ccccc4C)o3)CC2C)c1 (stereo not drawn)	Tau fibril ThT inconclusive (no result: Coupling enz, Sfp inh)
O=[N+]([O-])c1ccccc1/C=N/N1CCN(c2ccc(Cl)cc2)CC1	Tau fluor cs inconclusive, Tau fibril ThT 11µM
Oc1cccc(/C=N/N(Cc2ccccc2)c2ccccc2)c1	Tau fluor cs 13µM[quencher], Tau FP inhib inconclusive, Tau fibril ThT inconclusive
CC/C(C)=N\N=C\c1c(O)n(CC)c2cc(C3=NNC(=O)CC3)ccc12	Tau fibril ThT 15.8µM
Cc1cccc(CN2CCN(C(C)C(=O)NC(C)c3ccccc3)CC2)c1 (stereo not drawn)	Sfp inh 63µM (no result: Tau fluor cs, Tau FP inhib, Tau fibril ThT)
C#CCN(Cc1ccco1)C(=O)c1cc(COc2ccc(F)cc2Cl)on1	Sfp inh 13µM, Tau fibril ThT 13µM
O=C(O)c1ccc(N/N=C/c2ccc(-c3ccc(Br)cc3)o2)cc1	none (no result: Tau fluor cs, Tau FP inhib, Tau fibril ThT)
O=C(Nc1ccc(N2CCCC2)c(Cl)c1)c1ccc([N+](=O)[O-])o1	Tau fluor cs 14µM[quencher], Tau fibril ThT 8.9µM
Cc1cc(NC(c2nnc(-c3ccccc3)o2)c2ccccc2F)ccc1Br (stereo not drawn)	Tau fluor cs inconclusive (no result: Coupling enz, Sfp inh)
Cc1oc2c(c(C)cc3oc(=O)c(CC(=O)NCCc4ccccc4)c(C)c32)c1C	none (no result: Coupling enz, Sfp inh)
CCCCCCCCCCCCCCCCOCCOCCOCCOCCOCCOCCOCCOCCOCCOCCOCCOCCOCCOCCOCCOCCOCCOCCOCCOCCO	Sfp inh 50µM (no result: Tau fluor cs, Coupling enz, Tau FP inhib, Tau fibril ThT)
Cc1cccc(C(=O)NNC(=O)/C=C/C(=O)O)c1	Tau FP inhib inconclusive, Tau fibril ThT inconclusive
O=[N+]([O-])c1ccccc1/C=C/C=N/N1CCCCC1	Tau fibril ThT inconclusive
NC(=O)c1c(N)sc2c1CCCC2	Tau FP inhib inconclusive, Sfp inh 25µM, Tau fibril ThT 22µM
Cc1ccc(-c2csc(=S)n2CC(=O)OCC(=O)NC(C)C(C)C)cc1 (stereo not drawn)	none
CCOC(=O)N1CCC(=NNc2ccc(S(N)(=O)=O)cc2[N+](=O)[O-])CC1	Tau fibril ThT 5µM
CC(=O)N1C(=O)/C(=C2\SC(=S)N(c3c(C)n(C)n(-c4ccccc4)c3=O)C2=O)c2ccccc21	Coupling enz -40, Tau fibril ThT inconclusive
CC(NCC1(N2CCOCC2)CCCCC1)C(=O)Nc1ccc(Cl)cc1Cl (stereo not drawn)	Sfp inh 56µM
COc1ccc(-c2n[nH]c(C)c2-c2ccc(Cl)cc2)c(O)c1	Tau fluor cs 20µM[quencher], Tau fibril ThT inconclusive
Cn1ccnc1SCC(=O)Nc1cc(Cl)ccc1Cl	none (no result: Coupling enz, Sfp inh)
CCn1cc(C(=O)NC(=S)Nc2cccc(O)c2)cn1	Sfp inh 79µM
CC(C)c1ccc2nc3sc(C(=O)N4CCc5ccccc5C4)c(N)c3cc2c1	Tau fluor cs inconclusive, Tau fibril ThT 12.6µM
COc1cc2sc(C)nc2c2ccccc12	Coupling enz -32.0 (no result: Tau fluor cs, Tau FP inhib, Tau fibril ThT)
Clc1ccccc1-c1csc(Nc2cccnc2)n1	Sfp inh 31.6µM
CCOc1ccc(CCNC(=O)CN2C(=O)COc3ccc(S(=O)(=O)N4CCC(C)CC4)cc32)cc1	none (no result: Coupling enz, Sfp inh)
CC(=O)c1ccc(N2CCN(S(=O)(=O)c3ccc4c(c3)CC(C)N4C(=O)C3CCC3)CC2)cc1 (stereo not drawn)	none (no result: Coupling enz, Sfp inh)
O=P(c1ccccc1)(c1ccccc1)N(c1ccccc1)c1ccccc1	none
COC(=O)c1ccc(C2/C(=C(/O)c3ccc(OC)cc3)C(=O)C(=O)N2Cc2ccco2)cc1 (stereo not drawn)	Sfp inh 22µM, Tau fibril ThT inconclusive

Compound activity from PubChem BioAssay.
